Data from PMC7862700, “An all-to-all approach to the identification of sequence-specific readers for epigenetic DNA modifications on cytosine”.

Assays:
Experiment in all cases: DAPPL (digital affinity profiling via proximity ligation, sequencing); 10 mM Tris-HCl pH 7.5, 50 mM NaCl, 1 mM DTT, 4% glycerol, room temperature, 30 min; GST-TFs on glutathione beads, 16-mer random dsDNA library, 0.1% formaldehyde crosslink after washing; high values mean tight binding
Conditions in all cases: protein: recombinant; tags: N-terminal GST; dsDNA, one strand shown
FLI1 = molecular target: T1, FLI1 (Homo sapiens, UniProt Q01543 1-452)
T1 sequence: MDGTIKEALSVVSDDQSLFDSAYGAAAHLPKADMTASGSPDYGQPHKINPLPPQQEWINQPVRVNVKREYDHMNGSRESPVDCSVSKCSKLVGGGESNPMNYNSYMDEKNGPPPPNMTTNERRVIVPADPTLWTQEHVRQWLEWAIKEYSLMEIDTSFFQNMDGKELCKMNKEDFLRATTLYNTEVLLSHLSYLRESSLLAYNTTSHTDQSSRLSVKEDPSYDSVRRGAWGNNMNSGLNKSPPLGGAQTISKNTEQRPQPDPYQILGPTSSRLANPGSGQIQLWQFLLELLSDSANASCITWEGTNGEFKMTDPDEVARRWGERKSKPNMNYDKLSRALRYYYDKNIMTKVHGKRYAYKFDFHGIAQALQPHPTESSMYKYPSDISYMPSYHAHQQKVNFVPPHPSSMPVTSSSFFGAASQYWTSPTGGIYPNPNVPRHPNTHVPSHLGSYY
Method in brief: (§1)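 Each value of binding signal is a hexamer's read frequency for a factor divided by the same hexamer's frequency in the tag-only sample. Barcoded, bead-captured GST fusions of human transcription factors made in yeast were pooled with that sample and incubated with 200 nmole of a random double-stranded 16-mer DNA library in Tris/NaCl/DTT/glycerol buffer at room temperature for 30 min. Washing, 0.1% formaldehyde crosslinking, proximity ligation, PCR and Illumina NextSeq500 sequencing followed.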

ELK1 = molecular target: T2, ELK1 (Homo sapiens, UniProt P19419 1-428)
T2 sequence: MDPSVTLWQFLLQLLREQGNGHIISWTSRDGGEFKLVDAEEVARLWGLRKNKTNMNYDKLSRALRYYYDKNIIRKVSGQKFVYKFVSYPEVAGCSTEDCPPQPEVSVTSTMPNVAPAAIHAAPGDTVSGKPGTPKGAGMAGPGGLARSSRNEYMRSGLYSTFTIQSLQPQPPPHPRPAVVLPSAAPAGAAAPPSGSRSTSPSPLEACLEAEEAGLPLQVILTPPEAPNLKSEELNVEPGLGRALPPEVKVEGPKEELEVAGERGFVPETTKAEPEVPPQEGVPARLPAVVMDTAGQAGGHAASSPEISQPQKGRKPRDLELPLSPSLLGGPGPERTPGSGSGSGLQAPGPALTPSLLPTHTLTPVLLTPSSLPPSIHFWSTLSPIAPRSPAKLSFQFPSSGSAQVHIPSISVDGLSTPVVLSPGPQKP
Method in brief: as §1

GABPA = molecular target: T3, GABPA (Homo sapiens, UniProt Q06546 1-454)
T3 sequence: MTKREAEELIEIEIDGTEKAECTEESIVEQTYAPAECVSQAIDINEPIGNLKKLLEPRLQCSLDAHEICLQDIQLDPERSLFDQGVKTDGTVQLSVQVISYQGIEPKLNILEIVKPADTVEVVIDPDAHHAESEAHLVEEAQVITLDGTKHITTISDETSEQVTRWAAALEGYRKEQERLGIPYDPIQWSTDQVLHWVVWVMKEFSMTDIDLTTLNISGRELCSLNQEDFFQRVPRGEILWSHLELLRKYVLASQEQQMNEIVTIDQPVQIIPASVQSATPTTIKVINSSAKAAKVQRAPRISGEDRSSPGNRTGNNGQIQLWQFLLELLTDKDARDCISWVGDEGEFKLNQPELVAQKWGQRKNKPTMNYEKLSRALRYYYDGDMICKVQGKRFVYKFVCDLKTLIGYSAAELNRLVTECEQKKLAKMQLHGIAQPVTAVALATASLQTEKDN
Method in brief: as §1

ERG = molecular target: T4, ERG (Homo sapiens, UniProt P11308 1-479)
T4 sequence: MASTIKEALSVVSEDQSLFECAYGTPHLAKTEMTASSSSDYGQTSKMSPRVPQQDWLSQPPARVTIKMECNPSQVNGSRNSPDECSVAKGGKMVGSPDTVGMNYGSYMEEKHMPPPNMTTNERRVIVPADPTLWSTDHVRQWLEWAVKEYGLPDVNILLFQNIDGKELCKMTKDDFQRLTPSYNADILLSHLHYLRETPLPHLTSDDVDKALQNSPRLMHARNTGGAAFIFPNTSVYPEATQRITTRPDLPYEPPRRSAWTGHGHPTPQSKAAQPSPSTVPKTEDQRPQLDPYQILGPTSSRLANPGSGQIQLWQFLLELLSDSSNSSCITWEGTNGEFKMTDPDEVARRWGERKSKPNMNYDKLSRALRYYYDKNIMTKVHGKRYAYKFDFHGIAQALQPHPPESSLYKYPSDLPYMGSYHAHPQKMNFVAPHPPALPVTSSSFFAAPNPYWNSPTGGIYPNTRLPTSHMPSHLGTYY
Method in brief: as §1

ELF1 = ELF1 (Homo sapiens, UniProt P32519 1-619)
ELF1, sequence (P32519 whole entry): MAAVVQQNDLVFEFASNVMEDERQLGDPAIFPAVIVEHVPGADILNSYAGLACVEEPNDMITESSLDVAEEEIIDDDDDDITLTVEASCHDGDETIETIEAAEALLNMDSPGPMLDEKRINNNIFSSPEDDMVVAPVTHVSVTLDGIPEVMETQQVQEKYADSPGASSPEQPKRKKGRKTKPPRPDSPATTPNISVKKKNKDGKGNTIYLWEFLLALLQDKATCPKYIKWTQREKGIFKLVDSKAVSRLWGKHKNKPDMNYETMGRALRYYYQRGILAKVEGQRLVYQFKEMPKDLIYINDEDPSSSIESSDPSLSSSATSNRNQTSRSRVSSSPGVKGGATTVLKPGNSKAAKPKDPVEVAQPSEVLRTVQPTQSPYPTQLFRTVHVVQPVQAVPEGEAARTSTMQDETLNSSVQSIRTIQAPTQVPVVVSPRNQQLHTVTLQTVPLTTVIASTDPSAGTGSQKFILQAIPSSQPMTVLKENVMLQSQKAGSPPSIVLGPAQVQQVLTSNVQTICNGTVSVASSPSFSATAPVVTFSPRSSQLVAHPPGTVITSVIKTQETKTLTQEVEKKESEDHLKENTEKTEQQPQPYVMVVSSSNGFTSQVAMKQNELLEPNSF
Method in brief: as §1

SPI1 = SPI1 (Homo sapiens, UniProt P17947 1-270)
Method in brief: as §1

SPIB = SPIB (Homo sapiens, UniProt Q01892 1-262)
SPIB, sequence (Q01892 whole entry): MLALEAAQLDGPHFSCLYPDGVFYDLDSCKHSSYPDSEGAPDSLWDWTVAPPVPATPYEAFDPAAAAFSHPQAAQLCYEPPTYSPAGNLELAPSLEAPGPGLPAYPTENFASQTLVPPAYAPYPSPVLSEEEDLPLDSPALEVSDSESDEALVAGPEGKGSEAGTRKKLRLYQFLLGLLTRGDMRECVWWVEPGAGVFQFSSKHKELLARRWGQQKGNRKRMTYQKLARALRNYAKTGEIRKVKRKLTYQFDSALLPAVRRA
Method in brief: as §1

ELK3 = molecular target: T5, ELK3 (Homo sapiens, UniProt P41970 1-407)
T5 sequence: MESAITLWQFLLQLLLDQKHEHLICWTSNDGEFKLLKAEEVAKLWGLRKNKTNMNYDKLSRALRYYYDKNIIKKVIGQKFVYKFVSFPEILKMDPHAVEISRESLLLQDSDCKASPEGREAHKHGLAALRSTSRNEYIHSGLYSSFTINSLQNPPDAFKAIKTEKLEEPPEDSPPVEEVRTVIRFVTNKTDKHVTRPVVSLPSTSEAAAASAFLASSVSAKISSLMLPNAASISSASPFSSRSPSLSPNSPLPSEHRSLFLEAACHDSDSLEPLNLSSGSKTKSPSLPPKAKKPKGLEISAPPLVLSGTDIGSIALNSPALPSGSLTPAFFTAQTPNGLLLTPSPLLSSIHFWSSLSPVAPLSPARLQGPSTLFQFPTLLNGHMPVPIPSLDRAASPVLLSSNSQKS
Method in brief: as §1

FEV = molecular target: T6, FEV (Homo sapiens, UniProt Q99581 1-238)
T6 sequence: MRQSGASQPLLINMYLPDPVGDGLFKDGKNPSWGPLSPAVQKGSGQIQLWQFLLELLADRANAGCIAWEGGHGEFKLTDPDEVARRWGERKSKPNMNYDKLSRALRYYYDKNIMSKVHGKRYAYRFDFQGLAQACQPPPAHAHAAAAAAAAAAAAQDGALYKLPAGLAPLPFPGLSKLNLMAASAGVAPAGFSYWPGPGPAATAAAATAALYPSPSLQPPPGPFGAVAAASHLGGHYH
Method in brief: as §1

ETV5 = ETV5 (Homo sapiens, UniProt P41161 1-510)
ETV5, sequence (P41161 whole entry): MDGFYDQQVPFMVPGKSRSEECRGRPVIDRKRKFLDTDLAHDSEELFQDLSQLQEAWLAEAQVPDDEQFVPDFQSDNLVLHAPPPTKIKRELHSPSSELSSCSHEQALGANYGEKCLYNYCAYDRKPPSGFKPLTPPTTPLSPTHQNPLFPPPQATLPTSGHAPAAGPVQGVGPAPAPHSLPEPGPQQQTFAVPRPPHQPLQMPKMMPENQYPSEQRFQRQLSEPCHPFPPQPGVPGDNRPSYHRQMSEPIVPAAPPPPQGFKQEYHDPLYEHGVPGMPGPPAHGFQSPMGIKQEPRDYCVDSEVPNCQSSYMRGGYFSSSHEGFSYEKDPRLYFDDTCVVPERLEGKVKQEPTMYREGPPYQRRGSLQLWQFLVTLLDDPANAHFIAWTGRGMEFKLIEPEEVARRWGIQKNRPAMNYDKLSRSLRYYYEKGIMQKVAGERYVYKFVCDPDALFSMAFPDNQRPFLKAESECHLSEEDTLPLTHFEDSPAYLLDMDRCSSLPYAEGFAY
Method in brief: as §1

SPIC = molecular target: T7, SPIC (Homo sapiens, UniProt Q8N5J4 1-248)
T7 sequence: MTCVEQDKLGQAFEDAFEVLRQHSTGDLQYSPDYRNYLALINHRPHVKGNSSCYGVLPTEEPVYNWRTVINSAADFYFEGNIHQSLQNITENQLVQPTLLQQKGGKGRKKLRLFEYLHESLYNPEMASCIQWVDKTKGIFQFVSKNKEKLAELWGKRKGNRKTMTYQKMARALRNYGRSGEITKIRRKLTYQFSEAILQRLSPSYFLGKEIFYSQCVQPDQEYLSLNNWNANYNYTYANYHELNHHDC
Method in brief: as §1

ELF4 = ELF4 (Homo sapiens, UniProt Q99607 1-663)
ELF4, sequence (Q99607 whole entry): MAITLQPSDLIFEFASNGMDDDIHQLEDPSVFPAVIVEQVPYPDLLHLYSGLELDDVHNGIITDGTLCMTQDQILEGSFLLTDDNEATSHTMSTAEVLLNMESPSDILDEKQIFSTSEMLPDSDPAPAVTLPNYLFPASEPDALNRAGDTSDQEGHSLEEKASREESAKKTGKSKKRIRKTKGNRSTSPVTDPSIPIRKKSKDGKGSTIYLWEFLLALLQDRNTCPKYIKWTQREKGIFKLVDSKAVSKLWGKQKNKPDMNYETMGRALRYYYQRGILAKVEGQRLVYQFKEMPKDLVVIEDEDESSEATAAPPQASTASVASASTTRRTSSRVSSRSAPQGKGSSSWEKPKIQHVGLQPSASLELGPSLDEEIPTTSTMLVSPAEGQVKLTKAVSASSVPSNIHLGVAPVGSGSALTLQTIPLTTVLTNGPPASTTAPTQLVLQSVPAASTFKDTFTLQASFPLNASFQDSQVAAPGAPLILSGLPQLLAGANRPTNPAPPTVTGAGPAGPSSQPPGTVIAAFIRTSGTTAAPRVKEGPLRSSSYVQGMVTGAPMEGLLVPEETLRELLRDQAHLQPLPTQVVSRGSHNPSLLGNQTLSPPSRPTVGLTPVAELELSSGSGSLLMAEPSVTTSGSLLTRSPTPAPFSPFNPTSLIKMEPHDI
Method in brief: as §1

ELK4 = molecular target: T8, ELK4 (Homo sapiens, UniProt P28324-2 1-405)
T8 sequence: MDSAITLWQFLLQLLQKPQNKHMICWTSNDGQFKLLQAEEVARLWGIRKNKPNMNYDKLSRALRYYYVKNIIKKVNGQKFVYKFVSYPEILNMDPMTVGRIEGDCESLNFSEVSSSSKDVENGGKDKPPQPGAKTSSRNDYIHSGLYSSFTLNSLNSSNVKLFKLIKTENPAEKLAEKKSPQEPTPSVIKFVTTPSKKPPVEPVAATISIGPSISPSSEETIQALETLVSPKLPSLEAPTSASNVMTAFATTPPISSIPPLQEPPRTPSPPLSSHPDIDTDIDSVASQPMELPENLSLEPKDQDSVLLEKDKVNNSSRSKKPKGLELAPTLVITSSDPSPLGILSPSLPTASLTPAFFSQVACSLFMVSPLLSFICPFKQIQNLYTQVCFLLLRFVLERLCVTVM
Method in brief: as §1

ETV2 = molecular target: T9, ETV2 (Homo sapiens, UniProt O00321 1-342)
T9 sequence: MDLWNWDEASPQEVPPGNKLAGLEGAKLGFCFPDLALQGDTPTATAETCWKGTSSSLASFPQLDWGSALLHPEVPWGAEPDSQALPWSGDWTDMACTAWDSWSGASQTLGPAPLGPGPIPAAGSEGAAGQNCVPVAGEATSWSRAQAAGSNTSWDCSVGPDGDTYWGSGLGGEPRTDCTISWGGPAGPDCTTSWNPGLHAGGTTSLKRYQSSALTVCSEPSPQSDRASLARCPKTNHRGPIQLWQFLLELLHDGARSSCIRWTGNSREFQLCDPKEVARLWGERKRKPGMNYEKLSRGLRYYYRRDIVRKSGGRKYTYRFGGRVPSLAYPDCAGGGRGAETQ
Method in brief: as §1

ELF3 = molecular target: T10, ELF3 (Homo sapiens, UniProt P78545 1-371)
T10 sequence: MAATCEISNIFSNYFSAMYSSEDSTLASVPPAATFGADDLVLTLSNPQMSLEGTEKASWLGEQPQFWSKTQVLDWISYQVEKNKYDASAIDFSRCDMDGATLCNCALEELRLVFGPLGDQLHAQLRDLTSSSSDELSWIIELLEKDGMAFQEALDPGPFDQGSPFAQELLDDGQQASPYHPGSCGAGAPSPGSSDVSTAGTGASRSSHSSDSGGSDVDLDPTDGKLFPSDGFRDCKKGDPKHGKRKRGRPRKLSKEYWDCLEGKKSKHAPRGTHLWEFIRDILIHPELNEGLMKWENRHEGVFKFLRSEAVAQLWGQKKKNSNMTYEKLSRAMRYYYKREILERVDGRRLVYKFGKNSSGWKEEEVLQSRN
Method in brief: as §1

CRX = CRX (Homo sapiens, UniProt O43186 1-299)
CRX, sequence (O43186 whole entry): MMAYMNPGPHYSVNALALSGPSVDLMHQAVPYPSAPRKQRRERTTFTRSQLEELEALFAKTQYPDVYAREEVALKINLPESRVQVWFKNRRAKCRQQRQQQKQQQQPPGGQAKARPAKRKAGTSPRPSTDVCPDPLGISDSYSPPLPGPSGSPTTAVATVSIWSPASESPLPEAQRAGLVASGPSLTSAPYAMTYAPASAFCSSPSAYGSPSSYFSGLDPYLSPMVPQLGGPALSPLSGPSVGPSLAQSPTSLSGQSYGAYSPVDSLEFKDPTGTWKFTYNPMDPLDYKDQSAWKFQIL
Method in brief: as §1

ETV1 = ETV1 (Homo sapiens, UniProt P50549 1-477)
ETV1, sequence (P50549 whole entry): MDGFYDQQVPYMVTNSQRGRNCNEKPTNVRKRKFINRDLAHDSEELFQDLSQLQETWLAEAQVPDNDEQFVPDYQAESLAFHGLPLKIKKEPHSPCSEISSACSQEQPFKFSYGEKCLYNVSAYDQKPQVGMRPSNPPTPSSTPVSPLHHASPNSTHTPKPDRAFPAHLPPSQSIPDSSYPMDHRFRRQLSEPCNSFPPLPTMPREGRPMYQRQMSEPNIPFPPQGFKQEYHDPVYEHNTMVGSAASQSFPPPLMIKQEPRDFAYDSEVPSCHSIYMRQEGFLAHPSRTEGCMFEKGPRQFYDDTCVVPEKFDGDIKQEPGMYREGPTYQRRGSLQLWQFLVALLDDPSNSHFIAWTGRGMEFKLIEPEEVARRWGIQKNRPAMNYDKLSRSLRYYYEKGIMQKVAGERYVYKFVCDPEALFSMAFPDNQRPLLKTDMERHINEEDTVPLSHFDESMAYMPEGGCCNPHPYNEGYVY
Method in brief: as §1

## TTGCAG
FLI1
  binding signal: 1.12 fold enrichment (6-mer frequency, TF over GST control)
ELK1
  binding signal: 1.19 fold enrichment (6-mer frequency, TF over GST control)
GABPA
  binding signal: 1.15 fold enrichment (6-mer frequency, TF over GST control)
ERG
  binding signal: 1.15 fold enrichment (6-mer frequency, TF over GST control)
ELF1
  binding signal: 1.16 fold enrichment (6-mer frequency, TF over GST control)
SPI1
  binding signal: 1.08 fold enrichment (6-mer frequency, TF over GST control)
SPIB
  binding signal: 1.16 fold enrichment (6-mer frequency, TF over GST control)
ELK3
  binding signal: 1.24 fold enrichment (6-mer frequency, TF over GST control)
FEV
  binding signal: 1.08 fold enrichment (6-mer frequency, TF over GST control)
ETV5
  binding signal: 1.13 fold enrichment (6-mer frequency, TF over GST control)
SPIC
  binding signal: 1.05 fold enrichment (6-mer frequency, TF over GST control)
ELF4
  binding signal: 1.09 fold enrichment (6-mer frequency, TF over GST control)
ELK4
  binding signal: 1.29 fold enrichment (6-mer frequency, TF over GST control)
ETV2
  binding signal: 1.17 fold enrichment (6-mer frequency, TF over GST control)
ELF3
  binding signal: 1.13 fold enrichment (6-mer frequency, TF over GST control)
CRX
  binding signal: 1.1 fold enrichment (6-mer frequency, TF over GST control)
ETV1
  binding signal: 1.07 fold enrichment (6-mer frequency, TF over GST control)
